# Assay outcomes deposited in PubChem BioAssay by The Scripps Research Institute Molecular Screening Center.
# LEDGF integ inh: blocks HIV-1 LEDGF/p75-dependent DNA integration. TR-FRET IN-LEDGF/p75 DNA integration, Eu/Cy5. hit rate 0.64% among 370,000. inhibition, % at 3.7 µM;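 active = inhibition above the screen-wide mean plus 3 SD, cut at about 13% in these data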;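 also: signal is the Cy5 over europium emission ratio at 671 and 618 nm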
# PLC-gamma1 inh: inhibitors of human phospholipase C gamma1 | inhibition, % at 12.2 µM | hit rate 0.84% among 370,000 | AID 720700 | P19174 | purified PLC-gamma1, fluorogenic substrate, fluorescence; in the data active = inhibition above about 9.5%
# UHRF1 MBD2 ctr: blocks human UHRF1 binding to methylated DNA; AID 687016; inhibition, % at 4.4 µM; hit rate 0.75% among 370,000; UHRF1 binding to methylated oligo, TR-FRET; Q96T88; in the data active = inhibition above about 21%;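 also: UHRF1 SRA domain binding a hemimethylated CpG hairpin DNA probe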
# PLCb3 inh: PLC-beta3 (human) inhibition, primary screen. Q01970. Purified PLC-beta3, fluorogenic substrate, fluorescence. inhibition, % at 12.2 µM. hit rate 0.18% among 370,000. AID 720704
# MBD2 DNA inh: MBD2-methylated oligo binding inhibition | AID 686964 | inhibition, % at 4.4 µM | hit rate 0.31% among 370,000 | Q9UBB5 | TR-FRET, MBD2 binding to methylated oligonucleotide; in the data active = inhibition above about 13%
# PLCg1 ctr: PLC-gamma1 inhibition, counter-screen for PLC-beta3 hits | hit rate 3.1% among 3,300 | AID 743258 | purified PLC-gamma1, fluorogenic substrate, fluorescence | shares compounds with PLC-gamma1 inh | inhibition, % at 12.3 µM; in the data active = inhibition above about 9.5%
# PLCbeta3 conf: confirmation of human PLC-beta3 inhibitors. shares compounds with PLC-gamma1 inh. purified PLC-beta3, fluorogenic substrate fluorescence. inhibition, % at 12.3 µM. hit rate 1% among 3,300. AID 743261
# Hits are given with their value; n = inactive; x = not tested or not shown. The list is not random: actives were taken first. Their share in the collection is about 2.3%. Rule as the data show it, unless noted: active = inhibition above about 11%; inactive = the rest.
SMILES,LEDGF integ inh,PLC-gamma1 inh,UHRF1 MBD2 ctr,PLCb3 inh,MBD2 DNA inh,PLCg1 ctr,PLCbeta3 conf
CCN(CC)CC(=O)Nc1ccc(Oc2ccc(NC(=O)CN(CC)CC)cc2)cc1,n,n,n,n,n,x,x
CC1=C(C(=O)N(C)C)CC(CC(=O)NCC2CCCCC2)C(=O)N1CCC1=CCCCC1 (configuration not stated),n,11.4,n,n,n,n,n
COc1ccc(C(=O)Nc2cc(C)nc3ccccc23)cc1OC,n,10,n,n,n,n,n
CSC(=N/N=C(\N)c1cnccn1)SC,n,13,n,n,n,n,n
Cc1nc(-c2ccncc2)nc(NCCNc2ncccc2C(F)(F)F)c1Cl,n,12,n,n,n,n,n
O=C(Nc1ccccc1C(F)(F)F)OCCN1C(=O)CCC12CCC(c1ccccc1)CC2 (configuration not stated),n,n,n,n,n,x,x
Cc1nc2ccc(S(=O)(=O)N(C)CC(=O)NCc3ccc4c(c3)OCO4)cc2s1,n,n,n,n,n,x,x
CC(C)[C@@H]1CC[C@@H](C)C[C@H]1OC(=O)C[n+]1cc(-c2ccc(Cl)cc2)n2c1CCCCC2,n,12,n,n,n,n,n
CCOc1ccc(S(=O)(=O)n2c(C)nc3ccccc32)cc1,n,n,n,n,n,x,x
O=c1c2cc3cc(Cl)ccc3nc2ncn1N1CCCCC1,n,n,n,n,n,x,x
c1ccc(-n2nnnc2OCCOc2nnnn2-c2ccccc2)cc1,n,13.6,n,n,n,n,n
S=C(NCCCc1cnc[nH]1)NCCCN(Cc1ccc(Cl)cc1)c1ccc(Br)cn1,n,11,n,n,n,n,n
C=CCN1C(=O)[C@@H](CC(=O)NCC23CC4CC(CC(C4)C2)C3)[C@]2(C(=O)OCC)CCCCC/C=C/12,n,n,n,n,n,x,x
C[C@@H](CO)N(CCc1cn(Cc2ccccc2)nn1)S(=O)(=O)c1ccccc1Br,n,n,n,n,n,x,x
COC(=O)c1cc(-c2ccc(-c3ccccc3)c(F)c2)c(=O)n2c1CCC2,n,n,n,n,n,x,x
CC1CN(c2ccc(Cl)cc2)c2nc3c(c(=O)[nH]c(=O)n3C)n2C1 (configuration not stated),n,10,n,n,n,n,n
Cc1ccc(S(=O)(=O)N2C3CCCCC3O[C@H]2CC(=O)c2ccc(F)cc2)cc1 (some centres not stated),n,11,n,n,n,n,n
CC(C)CCNC(=O)[C@H]1COC(O)([C@H](Cc2ccccc2)NC(=O)[C@@H](NC(=O)OCc2ccccc2)C(C)C)CN1C (some centres not stated),n,n,n,n,n,x,x
COc1ccc(-c2oc3cc(O)c(OC)c(O)c3c(=O)c2OC)cc1,n,n,n,n,n,x,x
O=C(Nc1ccccc1Cl)C1C2CCC3C(CCC21)C3(Cl)Cl (configuration not stated),n,n,n,n,n,x,x
Cc1cccc(NC(=O)CCc2ccccc2)c1C,n,12,n,n,n,n,n
O=C1NC(c2ccc(-c3ccccc3[N+](=O)[O-])o2)C(C(=O)c2ccccc2)C(O)(C(F)(F)F)N1 (configuration not stated),n,n,n,11.4,n,n,n
COc1ccc(C(=O)NCCC(C)C)cc1S(=O)(=O)N1CCOCC1,n,n,n,n,n,x,x
O=C(c1ccc(Cl)cc1)N1CCN(c2ccc(F)cc2)CC1,n,11,n,n,n,n,n
CCOC(=O)/C(C#N)=C1/C=CN(c2ccc(C)cc2)C=N1,n,13,n,12,n,n,n
COc1ccc(N2CCN(c3oc(COc4ccccc4)nc3C#N)CC2)cc1,n,n,n,n,n,x,x
COc1ccc(OCc2nnc(SCC(=O)N3c4ccccc4Sc4ccc(Cl)cc43)o2)cc1,n,9.6,n,n,n,n,n
NC(=NCCc1c[nH]c2ccccc12)NC(=O)c1ccc(Cl)cc1,n,10.0,n,n,n,n,n
C=CCN(CC=C)C(=S)NC(=O)c1ccc(OC)cc1,n,n,n,n,n,x,x
